ATXN2 expr inh: Primary qHTS for Inhibitors of ATXN expression; HEK-293 ATXN2-luciferase reporter, luminescence, 24 h; Potency, µM (top dose mostly 57 µM), actives largely listed as inhibitors; 360,000 tested, 0.72% active; further: nearly all actives have a fitted effect of over 55% in size
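ATXN2-luciferase reporter cells (luciferase flanked by upstream and downstream ATXN2 gene portions) were treated 24 h at 37 °C with compounds at up to 57 uM. SteadyGlo luminescence gave expression; GF-AFC fluorescence gave viability.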
DT40 TDP1 CPT: qHTS for Inhibitors of human tyrosyl-DNA phosphodiesterase 1 (TDP1): qHTS in cells in presence of CPT. chicken DT40 Tdp1-/-;hTDP1 cells + 20 nM CPT, ATP luminescence, 48 h. Potency, µM (series often up to 46.2 µM), usual class: inhibitors. 420,000 tested, 12% active; further: nearly all actives have a fitted effect of over 55% in size
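Chicken DT40 Tdp1-/- cells stably complemented with human TDP1 were seeded at 400 cells/well in medium containing 20 nM camptothecin, exposed to pin-transferred compounds, and grown at 37 °C for at least 48 hr. Viability was read as ATP luminescence.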
TGFb SMAD3 inh: qHTS for Inhibitors of TGF-b | HepG2 CAGA-GFP TGF-b/SMAD3 reporter, GFP fluorescence, 18 h; TGF-beta stimulated, 500 pg/mL final | Potency, µM (top dose mostly 46.1 µM), usual class: inhibitors | 410,000 tested, 1.2% active | AID 588855, 2011; further: nearly all actives have a fitted effect of over 65% in size
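Cell-based qHTS in HEPG2 carrying a CAGA-GFP Smad reporter; compounds added before 500 pg/mL final TGF-beta, 18 h incubation at 37 degrees C, GFP fluorescence quantified per cell by imaging cytometry.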
TDP1 cell noCPT: qHTS for Inhibitors of human tyrosyl-DNA phosphodiesterase 1 (TDP1): qHTS in cells in absence of CPT; 420,000 tested, 15% active; DT40 Tdp1-/- hTDP1 cells, no CPT, ATP luminescence, 48 h; Potency, µM (series often up to 46.2 µM), actives largely listed as inhibitors; AID 686978, 2013; further: nearly all actives have a fitted effect of over 55% in size
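Stably hTDP1-transfected Tdp1-null chicken DT40 cells were treated with library compounds minus camptothecin and grown for at least 48 hr at 37 °C, after which cellular ATP was quantified by luminescence.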
S2 tox: Viability Counterscreen for Primary qHTS for Inhibitors of ATXN expression | S2 cells (HEK-293 line with an ATXN2-luciferase reporter) viability, CellTiter-Fluor protease fluorescence, 24 h | Potency, µM (titrated, usually from 56.7 µM), actives largely listed as cytotoxic | 400,000 tested, 0.49% active | AID 651635, 2014; further: nearly all actives have a fitted effect of over 40% in size
HepG2 viability: qHTS for Inhibitors of TGF-b: Cytotox Counterscreen; HepG2 CAGA-GFP viability, ATP luminescence, 18 h; Potency, µM (titrated, usually from 46.1 µM), hits mostly cytotoxic; 410,000 tested, 0.76% active
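HepG2 CAGA-GFP cells (1000/well, DMEM with 1% FBS) received compound, then TGF-beta at 500 pg/mL final, and were incubated 18 hours at 37 degrees C. Viability was read by CellTiter-Glo luminescence. Media-only wells were set as complete cell-killing and DMSO as no toxicity.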
Numbers stand for hits; - = inactive; ? = inconclusive; . = no result shown; ! = not confirmed by another sample; [ ] = dose if it differs, or a comment. Hits are enriched below; roughly 17% of the tested compounds scored in any of these assays. The call rests on the fitted dose curve; in most records, active means well fitted curve in the direction sought with a large enough effect; inconclusive means small, poorly fitted or top-dose-only effect, or another doubt; inactive means no such curve, though single readings can be large; an effect the other way counts as inactive or inconclusive.

SMILES | ATXN2 expr inh | DT40 TDP1 CPT | TGFb SMAD3 inh | TDP1 cell noCPT | S2 tox | HepG2 viability
Cc1cc(C)nc(-n2nc(C)c3c2NC(=O)CC3c2ccccc2OC(C)C)n1 (stereo not given) | ? | 16µM | - | 18µM | . | -
Cc1ccc(OCC(=O)NNC(=O)c2ccc(NC(=O)C3CC3)cc2)c(C)c1 | - | - | - | - | - | -
CC(=O)c1cccc(NC(=O)NNC(=O)c2ccc(-c3ccccc3)cc2)c1 | - | - | - | - | - | -
O=C(CSc1ncc2c(n1)-c1ccc(Cl)cc1N(Cc1ccccc1)S2(=O)=O)Nc1ccc(F)c(F)c1 | - | 23µM | - | 18µM | - | -
CCCCNC(=O)N1CCN(Cc2cccc(F)c2)CC1 | - | - | - | - | - | -
COc1ccc(NC(=O)N2CCN(c3cccc(C(F)(F)F)c3)CC2)cc1OC | - | ? | ? | 12µM | - | -
CCOC(=O)c1cnc2c(N=Nc3ccccc3)c(N)nn2c1N | - | - | - | - | - | -
COc1ccc(C)cc1Nc1c2c(nc3ccccc13)CCC2 | ? | 3.26µM | 7.94µM | 2.59µM | 6.31µM! | -
CCC(C)Sc1cc(-c2nc3ccc(C)cn3c2NCc2ccccc2)ccc1OC (stereo not given) | 17.8µM | 4.61µM | 12.6µM | 4.11µM | 10µM | -
Cc1ccsc1C(=O)NC1CCCN(Cc2ccc(Cl)cc2)C1 (stereo not given) | - | ? | - | 15µM | - | -
CCN(CC)C(=O)C1=C(C)N(Cc2ccccc2)C(=O)C(CC(=O)NCC2CCCCC2)C1 (stereo not given) | - | ? | - | ? | - | -
CCOc1ccc(N2CC(c3nc4ccccc4n3Cc3cccc(Cl)c3)CC2=O)cc1 (stereo not given) | - | ? | ? | 16µM | - | -
CCc1nnc(NC(=O)[C@@H](NC(=O)c2cccc(S(=O)(=O)N3CCOCC3)c2)C(C)C)s1 | - | - | - | - | - | -
CC(=O)NC(c1ccc2ccccc2c1)c1ccc2cccnc2c1O (stereo not given) | 2.82µM | 3.26µM | ? | 4.61µM | - | -
CCOC(=O)c1cnn(C)c1NC(=O)c1ccc(Cl)cc1Cl | - | - | - | - | - | -
CCOc1ccccc1NC(=O)Cn1c(=O)oc2cc(Cl)ccc21 | - | - | - | 4.61µM | - | -
CC1CN(CCc2ccccc2)c2nc3c(c(=O)n(C)c(=O)n3C)n2C1 (stereo not given) | . | ? | - | ? | - | -
CN(C)c1ccc(Cl)cc1N | - | - | - | - | - | -
CCOc1ccc(-c2cc(C(=O)NC3CCCCC3)[nH]n2)c(C)c1 | - | - | - | - | - | -
CC(C)Cn1c(-c2ccc(Br)o2)n[nH]c1=S | - | - | - | ? | - | -
Cc1ccc(S(=O)(=O)N2CCN(Cc3ccccc3)CC2)c(C)c1NS(C)(=O)=O | - | - | - | - | - | -
CCCC(=O)C1=C(O)C(C(=O)OC)C(C)(C)CC1=Nc1cccc2ccccc12 (stereo not given) | - | ? | ? | 23.1µM | - | -
C/C(=N\NC(=O)c1c(Br)c(C)nn1C)c1ccc(NC(=O)c2ccoc2C)cc1 | - | - | - | 23µM | - | -
Cc1ccc(OCCSCc2nnc(NC(=O)Nc3cccc(Cl)c3)s2)cc1 | - | 4.6µM | ? | 4.6µM | ? | -
COc1cccc2cc(-c3nc(-c4cccs4)cs3)c(=O)oc12 | - | ? | - | ? | - | -
SMILES | ATXN2 expr inh | DT40 TDP1 CPT | TGFb SMAD3 inh | TDP1 cell noCPT | S2 tox | HepG2 viability
OC(c1ccc2c(c1)CN(Cc1cccc3nccnc13)CCO2)C1CCCCC1 (stereo not given) | . | - | . | - | - | .
COc1ccc(-n2c(SCC(N)=O)nnc2-c2ccccc2F)cc1 | - | - | - | - | - | -
C/C=C1\COC(C(=O)NCCN2CCCC2)(C(F)(F)F)C=C1C=C1CCCCC1 (stereo not given) | ? | 18.4µM | ? | 20.6µM | ? | -
CCC1CN(C(=O)N2CCC(C(=O)NCc3ccccc3C)CC2)c2ccccc2O1 (stereo not given) | - | 18µM | - | 21µM | - | -
CCC1CN(C(=O)N2CCC(C(=O)NCCc3ccccc3C)CC2)c2ccccc2O1 (stereo not given) | . | ? | ? | 21µM | . | -
Cc1cc(C(=O)NCc2nnc3n2CCN(Cc2ccc(C)c(C)c2)CC3)c(C)o1 | . | -[9.04 µM] | . | - | - | .
CCOC(=O)[C@@H]1[C@H]2COc3ccccc3[C@@H]2N2C(=O)N(c3ccc(C(F)(F)F)cc3)C(=O)[C@@]12C | - | 13µM | - | 23.1µM | ? | -
COC(=O)[C@]12CCCCC=C1N(Cc1cccc3ccccc13)C(=O)[C@H](CC(=O)N1CCSCC1)C2 | - | ? | . | ? | ? | .
CCc1ccc(/C=N/NC(=O)c2cc(-c3cccc([N+](=O)[O-])c3)n[nH]2)cc1 | - | 3.7µM | ? | 2.9µM | - | -
CCOc1ccc2nc(N3CCN(C(=O)C(C)C)CC3)sc2c1 | . | ? | - | ? | . | -
CCc1ccc(-c2nn(CC(=O)NC3CCCCC3)c3c2cnc2ccc(OC)cc23)cc1 | - | 5.8µM | - | 5.8µM | ? | -
Cc1nncn1-c1ccc(C(=O)Nc2cc(F)ccc2F)cc1 | - | - | ? | - | - | -
CCOc1ccc2[nH]c(=O)c(CN(Cc3cccs3)Cc3nnnn3C(C)(C)CC)cc2c1 | ? | 16.4µM | ? | 15.8µM | . | -
CCCCN(Cc1ccco1)C(=O)C1CCCN(c2ncnc3c2nc2n3CCCCC2)C1 (stereo not given) | ? | 16µM | ? | 15µM | ? | -
C[n+]1c2n(c3ccccc31)N=C(c1ccc(Br)cc1)CS2 | ? | 0.65µM | - | 0.52µM | ? | -

From PubChem
